We go through 39 compounds from PubChem BioAssay (EPA / NIEHS).

SMILES strings stand for the structures. More than one record can exist for a structure, and the calls need not agree. The source made the active and inactive calls. Rule for the calls: active = hit-call score of the fitted dose curve at least 0.9, where 1 is the maximum; inactive = score below 0.9.

In this assay the target is Bile acid receptor (Homo sapiens) (UniProt Q96RI1). The experiment in a line: ATG_IR1_CIS: Attagene CIS-FACTORIAL HepG2 Assay for human Nuclear Receptor Subfamily 1 Group H Member 4 (NR1H4), IR1 submotif (AID 2282946). Particulars: IR1 reporter transcription, actives raise or lower the signal. The protocol: ATG_CIS is a cell-based, multiplexed-readout assay that uses HepG2, a human liver cell line, with measurements taken at 24 hours after chemical dosing in a 24-well plate.ATG_IR1_CIS is one of 52 assay component(s) measured or calculated from the ATG_CIS assay. It is designed to make measurements of mRNA induction, a form of inducible reporter, as detected with fluorescence intensity signals by Reverse transcription polymerase chain reaction (RT-PCR) and Capillary electrophoresis technology.Data from the assay component ATG_IR1_CIS was analyzed into 1 assay endpoint. This assay endpoint, ATG_IR1_CIS, was analyzed with bidirectional fitting relative to DMSO as the negative control and baseline of activity. Using a type of inducible reporter, measures of mRNA for gain or loss-of-signal activity can be used to understand the reporter gene at the transcription factor-level as they relate to the gene NR1H4. Furthermore, this assay endpoint can be referred to as a primary readout, because this assay has produced multiple assay endpoints where this one serves a reporter gene function. To generalize the intended target to other relatable targets, this assay endpoint is annotated to the nuclear receptor intended target family, where the subfamily is non-steroidal.
Bile acid receptor (Homo sapiens), sequence (Q96RI1 whole entry, looked up): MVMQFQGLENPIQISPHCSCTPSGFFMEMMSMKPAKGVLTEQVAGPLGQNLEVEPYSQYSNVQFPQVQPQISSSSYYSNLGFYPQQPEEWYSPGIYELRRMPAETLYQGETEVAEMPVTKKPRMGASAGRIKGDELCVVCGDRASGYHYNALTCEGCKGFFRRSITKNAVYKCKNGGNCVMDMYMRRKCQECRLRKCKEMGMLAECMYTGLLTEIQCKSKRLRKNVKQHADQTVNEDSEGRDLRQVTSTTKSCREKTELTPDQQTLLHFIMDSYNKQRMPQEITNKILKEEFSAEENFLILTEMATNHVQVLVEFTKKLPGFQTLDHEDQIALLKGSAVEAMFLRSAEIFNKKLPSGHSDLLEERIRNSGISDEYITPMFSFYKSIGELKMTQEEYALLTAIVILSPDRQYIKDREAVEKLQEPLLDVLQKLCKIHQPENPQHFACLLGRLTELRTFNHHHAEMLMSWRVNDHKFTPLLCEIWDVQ
Human liver HepG2 cells are transiently transfected with multiple reporter transcription units (MRTUs) in 6-well plates using FuGene 6 reagent (Roche; 3 ml FuGene/1 mg DNA). The MRTU constructs are regulated by a cis-regulating element (promoter). […] A major difference between the CIS and TRANS system is that in CIS activities of endogenous TFs are measured, whereas the TRANS assay evaluates changes in activities of exogenous, chimeric NR-Gal4 proteins. […] At the end of 24 hour incubation, total RNA was isolated using TriZol reagent (Invitrogen). The isolated RNA is then reverse-transcribed using oligo(dT) primer and Mo-MLV reverse transcriptase (Invitrogen) with DNAse I (Ambion) treatment for 30 min. The one-tenth of the produced cDNA was amplified by PCR using Taq DNA polymerase (Invitrogen) and two reporter sequence-specific primers. The PCR products were fluorescently labeled by primer extension with 6-arboxyfluorescein (6-FAM) 5'-labeled reporter sequence-specific primer (2 min at 95 C, 20 s at 68 C and 10 min at 72 C) and these products were digested with 5U of HpaI (New England Biolabs) for 2h at 37 C. The fragments were purified using Qiaquick PCR columns (Qiagen), analyzed on an ABI 3130xL genetic analyzer (Applied Biosystems) with peak positions identified by using a set of X-rhodamine (ROX)-labeled MapMarker1000 molecular weight standards (BioVentures). The raw capillary electrophoresis data was processed using Attagraph software (Attagene).
Turning to `CN(C)Cc1ccccc1O`, the result was inactive. Same read-out and setting: the same measure for `FC(F)(Br)C(F)(F)C(F)(F)C(F)(F)C(F)(F)C(F)(F)Br`: “inactive”. Still for that read-out and setting: the same measure for `CC(Cc1ccc(O)c(O)c1)C(C)Cc1ccc(O)c(O)c1` (stereo not given): “inactive”; for `OCC(F)(F)C(F)(F)C(F)(F)C(F)F`: “inactive”; for `CCCCCCCCC(F)(F)C(F)(F)C(F)(F)C(F)(F)C(F)(F)C(F)(F)F`: “inactive”. Still for that read-out and setting: the same measure for `CC(C)c1ccccc1N`: “inactive”; for `CC(=O)Nc1ccc(N=Nc2cc(C)ccc2O)cc1`: “inactive”; for `N=C(N)C(F)(F)C(F)(F)C(F)(F)C(F)(F)C(F)(F)C(F)(F)C(F)(F)F`: “inactive”.

As to `CCCCCC=O`, the compound was classed as inactive. As to `Nc1ccc(Oc2cccc(Oc3ccc(N)cc3)c2)cc1`, the AC50 was 24.6 µM (active). On to `O=C(O)C(F)(F)C(F)(F)C(F)F`, for which the result was inactive. On the same count and under the same terms, the same measure for `O=S(=O)(O)c1ccc2ccccc2c1`: “inactive”. Same read-out and setting: the same measure for `O=C(O)C(F)(F)C(F)(F)C(F)(F)C(F)(F)F`: “inactive”; for `CC(C)=CCCC(C)CCOC(=O)C(C)C` (stereo not given): “inactive”; for `C=CC(F)(F)C(F)(F)C(F)(F)C(F)(F)C(F)(F)C(F)(F)C(F)(F)C(F)(F)F`: “inactive”. Turning to `O=C(O)C(F)(F)C(F)(F)F`, the call was inactive.

In the case of `C=CC(=O)OCC(F)(F)C(F)(F)C(F)(F)C(F)(F)COC(=O)C=C`, the outcome was inactive. Same read-out and setting: the same measure for `C=CC(F)(F)C(F)(F)C(F)(F)C(F)(F)C(F)(F)C(F)(F)C(F)(F)C(F)(F)C=C`: “inactive”; for `CCCCOc1ccc(N)cc1`: “inactive”; for `Nc1cc(Cl)c(N)c(Cl)c1`: “inactive”. Still for that read-out and setting: the same measure for `[Co]`: “inactive”. The same measure, in the same setting: the same measure for `FC(F)(F)C(F)(F)C(F)(F)C(F)(F)C(F)(F)CCI`: “inactive”. Consider `c1ccc(-c2ccccc2-c2ccccc2)cc1`, for which the AC50 is 27.1 µM (active). In the case of `C=C(C)C(=O)OCC(F)(F)C(F)(F)C(F)(F)F`, the compound was called inactive. Same read-out and setting: the same measure for `CCCCCCS`: “inactive”; for `O=C(O)C(F)(F)C(F)(F)C(F)(F)C(F)(F)C(F)(F)C(F)(F)C(F)(F)C(F)(F)C(F)(F)C(F)(F)C(F)(F)C(F)(F)F`: “inactive”; for `CCN(CC)c1ccc2c(C)cc(=O)oc2c1`: “inactive”.

With `CO[Si](OC)(c1ccccc1)c1ccccc1`, the compound was called inactive. On the same count and under the same terms, the same measure for `FC(F)(F)C(F)(F)C(F)(F)C(F)(F)C(F)(F)C(F)(F)CCS`: “inactive”. The same measure, in the same setting: the same measure for `FC(F)(I)C(F)(F)C(F)(F)C(F)(F)I`: “inactive”; for `O=S(=O)(O)C(F)(F)C(F)(F)C(F)(F)C(F)(F)C(F)(F)C(F)(F)C(F)(F)F`: “inactive”. For the compound `O=C(O)C(F)(OC(F)(F)C(F)(OC(F)(F)C(F)(OC(F)(F)C(F)(F)C(F)(F)F)C(F)(F)F)C(F)(F)F)C(F)(F)F` (stereo not given), the compound was called inactive.

Consider `C=CC/C=C/C/C=C/C/C=C/C`, for which the result was inactive. The same measure, in the same setting: the same measure for `COC(OC(C)=O)c1ccccc1` (stereo not given): “inactive”; for `CC(C)(C)C(=O)CC(=O)C(F)(F)C(F)(F)C(F)(F)F`: “inactive”. On to `O=C(CC(=O)C(F)(F)C(F)(F)F)C(F)(F)F`, for which the AC50 is 106 µM (active) and the compound was classed as inactive.

On to `COC(=O)C1CCC(C(=O)OC)CC1` (stereo not given), for which the compound was classed as inactive. In the case of `CCCCCCOC(=O)c1ccccc1O`, the compound was called inactive.

Turning to `CC/C=C\CCOC(C)=O`, the outcome was inactive.

A word on the AC50: it is the midpoint of the concentration-response curve, whichever way the signal moves.
